# According to ChEMBL document CHEMBL2218924, “A broad activity screen in support of a chemogenomic map for kinase signalling research and drug discovery” (Biochem J, 2013):
# What was measured:
# [1] = molecular target: T1, Testis-specific serine/threonine-protein kinase 1 (Homo sapiens) (UniProt Q9BXA7); details: at 1 µM
# T1 sequence (whole entry): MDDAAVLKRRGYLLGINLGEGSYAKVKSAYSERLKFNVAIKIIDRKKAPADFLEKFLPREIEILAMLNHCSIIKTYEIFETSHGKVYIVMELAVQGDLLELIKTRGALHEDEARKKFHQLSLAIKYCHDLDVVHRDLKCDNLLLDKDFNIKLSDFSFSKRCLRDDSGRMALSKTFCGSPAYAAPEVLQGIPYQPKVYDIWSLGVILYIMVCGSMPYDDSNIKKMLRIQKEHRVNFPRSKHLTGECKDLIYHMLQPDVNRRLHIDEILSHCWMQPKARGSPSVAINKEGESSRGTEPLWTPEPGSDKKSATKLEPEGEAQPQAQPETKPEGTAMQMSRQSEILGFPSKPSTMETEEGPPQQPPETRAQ
# [2] = molecular target: T1, Testis-specific serine/threonine-protein kinase 1 (Homo sapiens); details: at 10 µM
# [3] = molecular target: T2, Testis-specific serine/threonine-protein kinase 2 (Homo sapiens) (UniProt Q96PF2); details: at 10 µM
# T2 sequence (whole entry): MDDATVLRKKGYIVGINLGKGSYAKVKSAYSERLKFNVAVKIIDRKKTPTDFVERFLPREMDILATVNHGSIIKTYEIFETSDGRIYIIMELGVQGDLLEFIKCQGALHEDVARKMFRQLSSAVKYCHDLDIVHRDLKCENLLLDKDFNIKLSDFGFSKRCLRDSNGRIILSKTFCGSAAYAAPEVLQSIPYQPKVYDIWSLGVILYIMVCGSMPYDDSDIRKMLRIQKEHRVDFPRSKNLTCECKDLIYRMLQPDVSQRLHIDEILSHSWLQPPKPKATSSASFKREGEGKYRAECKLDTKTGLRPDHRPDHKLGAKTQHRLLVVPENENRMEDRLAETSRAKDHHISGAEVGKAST
# [4] = molecular target: T3, Tyrosine-protein kinase Tec (Homo sapiens) (UniProt P42680); details: at 1 µM
# T3 sequence (whole entry): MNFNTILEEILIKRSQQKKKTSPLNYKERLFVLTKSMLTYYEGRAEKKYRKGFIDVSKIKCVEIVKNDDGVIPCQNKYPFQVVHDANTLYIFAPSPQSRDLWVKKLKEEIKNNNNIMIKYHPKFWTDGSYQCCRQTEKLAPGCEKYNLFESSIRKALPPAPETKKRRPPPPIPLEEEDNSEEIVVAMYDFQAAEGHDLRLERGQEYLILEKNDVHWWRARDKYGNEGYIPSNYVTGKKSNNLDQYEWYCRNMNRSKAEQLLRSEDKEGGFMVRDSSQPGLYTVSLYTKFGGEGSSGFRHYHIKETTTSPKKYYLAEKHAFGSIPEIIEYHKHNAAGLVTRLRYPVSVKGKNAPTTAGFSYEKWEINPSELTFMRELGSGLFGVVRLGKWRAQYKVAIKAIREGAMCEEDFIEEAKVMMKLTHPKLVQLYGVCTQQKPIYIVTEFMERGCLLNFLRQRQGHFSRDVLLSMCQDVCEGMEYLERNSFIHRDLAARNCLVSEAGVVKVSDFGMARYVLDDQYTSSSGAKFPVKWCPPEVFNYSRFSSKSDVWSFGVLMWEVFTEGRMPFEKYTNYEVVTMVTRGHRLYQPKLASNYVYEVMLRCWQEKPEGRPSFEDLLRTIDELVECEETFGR
# [5] = molecular target: T3, Tyrosine-protein kinase Tec (Homo sapiens); details: at 10 µM
# [6] = molecular target: Angiopoietin-1 receptor (Homo sapiens) (UniProt Q02763); details: at 1 µM
# Sequence of Angiopoietin-1 receptor (Homo sapiens) (Q02763 whole entry): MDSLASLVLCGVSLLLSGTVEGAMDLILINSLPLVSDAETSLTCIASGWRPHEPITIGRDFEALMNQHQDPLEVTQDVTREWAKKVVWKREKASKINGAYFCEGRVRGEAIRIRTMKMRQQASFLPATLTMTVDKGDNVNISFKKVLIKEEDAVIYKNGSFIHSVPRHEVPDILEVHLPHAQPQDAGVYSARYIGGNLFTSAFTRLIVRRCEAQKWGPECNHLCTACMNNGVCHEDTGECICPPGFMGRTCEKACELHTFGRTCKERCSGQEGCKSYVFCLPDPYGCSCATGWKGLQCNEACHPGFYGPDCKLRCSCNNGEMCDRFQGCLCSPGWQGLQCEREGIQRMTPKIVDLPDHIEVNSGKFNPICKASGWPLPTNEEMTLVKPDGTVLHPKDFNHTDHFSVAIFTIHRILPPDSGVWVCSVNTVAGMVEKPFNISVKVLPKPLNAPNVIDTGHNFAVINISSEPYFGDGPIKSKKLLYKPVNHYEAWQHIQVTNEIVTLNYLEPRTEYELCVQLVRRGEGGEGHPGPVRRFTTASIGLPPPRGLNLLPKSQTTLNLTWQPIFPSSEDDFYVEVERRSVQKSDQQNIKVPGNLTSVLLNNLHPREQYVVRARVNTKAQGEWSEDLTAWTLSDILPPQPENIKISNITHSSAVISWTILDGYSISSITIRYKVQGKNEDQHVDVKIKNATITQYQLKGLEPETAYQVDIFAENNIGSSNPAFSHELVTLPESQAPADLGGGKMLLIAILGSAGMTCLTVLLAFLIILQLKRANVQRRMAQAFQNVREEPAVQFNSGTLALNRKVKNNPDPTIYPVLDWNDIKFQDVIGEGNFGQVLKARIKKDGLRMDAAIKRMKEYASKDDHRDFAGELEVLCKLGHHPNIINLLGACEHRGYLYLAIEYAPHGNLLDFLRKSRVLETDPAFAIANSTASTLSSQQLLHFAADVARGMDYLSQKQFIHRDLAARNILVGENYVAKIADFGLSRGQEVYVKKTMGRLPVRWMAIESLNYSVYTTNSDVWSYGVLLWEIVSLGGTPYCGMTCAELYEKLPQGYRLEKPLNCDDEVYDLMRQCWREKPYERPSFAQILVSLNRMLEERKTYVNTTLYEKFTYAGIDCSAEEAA
# [7] = molecular target: Angiopoietin-1 receptor (Homo sapiens) (UniProt Q02763); details: at 10 µM
# [8] = molecular target: High affinity nerve growth factor receptor (Homo sapiens) (UniProt P04629); details: at 1 µM
# Sequence of High affinity nerve growth factor receptor (Homo sapiens) (P04629 33-796 limits assumed): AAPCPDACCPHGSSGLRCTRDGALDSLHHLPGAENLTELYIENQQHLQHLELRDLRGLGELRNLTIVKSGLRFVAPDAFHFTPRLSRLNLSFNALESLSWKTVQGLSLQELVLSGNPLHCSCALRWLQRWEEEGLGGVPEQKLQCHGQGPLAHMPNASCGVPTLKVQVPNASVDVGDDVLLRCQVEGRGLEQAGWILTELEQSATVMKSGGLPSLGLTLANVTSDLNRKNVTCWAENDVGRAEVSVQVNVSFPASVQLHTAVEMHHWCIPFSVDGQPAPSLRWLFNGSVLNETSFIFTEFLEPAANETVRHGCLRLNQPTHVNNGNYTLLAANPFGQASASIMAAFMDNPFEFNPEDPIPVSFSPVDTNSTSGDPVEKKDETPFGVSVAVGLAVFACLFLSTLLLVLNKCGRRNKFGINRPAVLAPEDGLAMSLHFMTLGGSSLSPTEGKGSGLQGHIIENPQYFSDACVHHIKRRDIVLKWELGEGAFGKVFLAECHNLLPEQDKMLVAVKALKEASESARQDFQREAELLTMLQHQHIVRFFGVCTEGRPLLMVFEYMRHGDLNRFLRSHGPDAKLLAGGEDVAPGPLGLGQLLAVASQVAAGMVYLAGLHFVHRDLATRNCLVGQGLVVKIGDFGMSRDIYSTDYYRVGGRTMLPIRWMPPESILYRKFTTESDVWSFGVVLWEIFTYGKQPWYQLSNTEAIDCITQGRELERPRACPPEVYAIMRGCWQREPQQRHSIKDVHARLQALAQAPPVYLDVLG
# [9] = molecular target: High affinity nerve growth factor receptor (Homo sapiens) (UniProt P04629); details: at 10 µM
# [10] = molecular target: BDNF/NT-3 growth factors receptor (Homo sapiens) (UniProt Q16620); details: at 1 µM
# Sequence of BDNF/NT-3 growth factors receptor (Homo sapiens) (Q16620 32-822 limits assumed): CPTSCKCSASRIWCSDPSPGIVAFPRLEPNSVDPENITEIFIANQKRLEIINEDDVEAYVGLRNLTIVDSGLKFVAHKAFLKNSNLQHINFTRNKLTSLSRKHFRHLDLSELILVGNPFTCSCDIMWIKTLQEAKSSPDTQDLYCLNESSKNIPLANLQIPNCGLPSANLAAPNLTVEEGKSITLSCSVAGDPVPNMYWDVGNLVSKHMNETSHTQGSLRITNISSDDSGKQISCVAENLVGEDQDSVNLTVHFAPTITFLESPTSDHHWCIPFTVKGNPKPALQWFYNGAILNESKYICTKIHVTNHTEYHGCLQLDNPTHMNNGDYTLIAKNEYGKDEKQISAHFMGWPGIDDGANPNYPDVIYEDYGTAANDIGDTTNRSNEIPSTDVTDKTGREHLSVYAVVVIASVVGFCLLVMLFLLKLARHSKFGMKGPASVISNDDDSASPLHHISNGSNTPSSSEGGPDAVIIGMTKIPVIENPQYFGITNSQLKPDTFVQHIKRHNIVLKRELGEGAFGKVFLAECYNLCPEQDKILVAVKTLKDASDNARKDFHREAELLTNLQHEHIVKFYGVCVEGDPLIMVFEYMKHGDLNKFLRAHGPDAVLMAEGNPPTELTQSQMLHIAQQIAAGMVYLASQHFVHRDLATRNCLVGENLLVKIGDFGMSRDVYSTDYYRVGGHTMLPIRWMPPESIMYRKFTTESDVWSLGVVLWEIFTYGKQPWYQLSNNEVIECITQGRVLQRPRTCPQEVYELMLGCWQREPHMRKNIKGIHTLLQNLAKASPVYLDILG
SMILES,residual activity [1],residual activity [2],residual activity [3],residual activity [4],residual activity [5],residual activity [6],residual activity [7],residual activity [8],residual activity [9],residual activity [10]
COc1ccc(S(=O)(=O)N(CCO)c2ccccc2CN(C)C/C=C/c2ccc(Cl)cc2)cc1,97%,81%,86%,102%,36%,118%,66%,87%,47%,86%
COc1cccc(-c2cc(=O)c3ccccc3o2)c1N,103%,89%,86%,87%,91%,108%,106%,99%,92%,105%
CCOc1cc2ncnc(Nc3cccc(Br)c3)c2cc1OCC,99%,83%,67%,74%,38%,48%,46%,87%,43%,116%
Nc1cccc(-c2cc3c(Oc4cccc(O)c4)ncnc3[nH]2)c1,101%,71%,78%,17%,0%,18%,1%,61%,6%,74%
O=C1NC(=O)c2c1c1c3ccccc3[nH]c1c1[nH]c3cc(Br)ccc3c21,110%,91%,86%,98%,82%,94%,81%,37%,27%,74%
Cc1ccc(S(=O)(=O)/C=C/C#N)cc1,91%,107%,91%,95%,90%,115%,118%,105%,92%,117%
CC(=O)O/N=C1\C(=C2\C(=O)Nc3cc(Br)ccc32)Nc2ccccc21,92%,86%,92%,59%,21%,86%,87%,6%,0%,29%
c1ccc(-c2n[nH]cc2-c2ccnc3ccccc23)nc1,91%,92%,93%,88%,91%,91%,90%,72%,76%,–
Cc1cccc(-c2[nH]c(C(C)(C)C)nc2-c2ccc3c(c2)OCO3)n1,101%,90%,94%,97%,91%,101%,83%,92%,106%,–
Cn1nc2c3c(cccc31)C(=O)c1ccccc1-2,100%,79%,76%,90%,69%,104%,79%,46%,9%,–
Cc1cc2ncc(-c3ccccc3)nc2cc1C,101%,97%,91%,90%,71%,98%,89%,106%,81%,94%
Nc1n[nH]c2nnc(-c3c(-c4ccccc4)nn4ccccc34)cc12,87%,90%,86%,82%,50%,94%,72%,68%,24%,94%
COc1cc2ncnc(Nc3ccc(O)c(Br)c3)c2cc1OC,87%,62%,91%,76%,34%,61%,53%,82%,44%,110%
COc1ccc(CNc2nc(N(CCO)CCO)nc3c2ncn3C(C)C)cc1,86%,70%,87%,103%,79%,101%,80%,75%,56%,72%
Cc1cncc2cccc(S(=O)(=O)N3CCCN(C(=O)CN)C[C@H]3C)c12,95%,79%,94%,100%,77%,78%,40%,64%,-1%,–
O=c1c2ccccc2[nH]c(=S)n1CCN1CCC(=C(c2ccc(F)cc2)c2ccc(F)cc2)CC1,101%,86%,70%,94%,44%,87%,59%,82%,87%,44%
O=C1c2ccccc2-[n+]2ccc3c([nH]c4ccccc43)c21,90%,89%,86%,77%,74%,90%,78%,83%,47%,89%
CC(C)n1cnc2c(NCc3ccccc3)nc(NCCCO)nc21,90%,89%,81%,90%,89%,104%,87%,93%,94%,88%
